Compounds with a hit are over-represented: about 7.5% of the library has one in this group of screens.
NPC1 prom act = activators of NPC1 promoter | Huh7 NPC1 promoter luciferase reporter, 24 h | Potency, µM (top dose mostly 9.22 µM), hits mostly activators | actives 2.4% (n = 320,000); further: nearly all actives have a fitted effect of over 60% in size
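In 1536-well qHTS, Huh7 cells harboring an NPC1 promoter–luciferase construct received compound for 24 h; activation was quantified by luminescence following luciferase reagent addition.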
SMN2 splice enh = increases expression of the SMN2 splice variant; HEK293 SMN2-luciferase splicing reporter, luminescence, 30-36 h; Potency, µM (doses to about 46.1 µM), hits mostly activators; actives 2.8% (n = 210,000); further: nearly all actives have a fitted effect of over 55% in size
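qHTS luciferase splicing reporter: luminescence rises when SMN2 exon 7 is included in transfected HEK293 cells. Compound exposure lasted 30-36 h at 37C, with 4.5 mM final sodium butyrate as control, followed by a ONE-Glo read.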
ELG1 genotox = inducers of genotoxicity in HEK293T ELG1-luciferase cells; AID 504466; Potency, µM (top dose mostly 46 µM), actives largely listed as activators; actives 1.3% (n = 330,000); HEK293T ELG1-luciferase reporter, luminescence, 16 h; further: nearly all actives have a fitted effect of over 60% in size
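Genotoxic stress is detected as increased luminescence from luciferase-tagged ELG1 in HEK293T cells, measured with ONE-Glo after a 16 hr treatment at 37 °C.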
Rab9 promoter act = activates the Rab9 promoter; Huh7 Rab9 promoter-luciferase reporter, luminescence, 24 h; Potency, µM (titrated, usually from 9.22 µM), usual class: activators; actives 2.8% (n = 320,000); further: nearly all actives have a fitted effect of over 60% in size
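Stable Rab9-luc Huh7, 1500 cells/well, 2 h settle; cmpd in DMSO, 24 h, 37 °C/5% CO2; luciferase reagent 10 min RT; luminescence.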
FLuc counter = counter-screen for miR-21 project: firefly luciferase inhibitors or activators; P08659; AID 588342; actives 6.9% (n = 360,000); Potency, µM (top dose mostly 57.5 µM), most hits filed as inhibitors; purified FLuc, Km substrates, luminescence inhibition; further: nearly all actives have a fitted effect of over 55% in size
Target sequence (P08659 whole entry, looked up): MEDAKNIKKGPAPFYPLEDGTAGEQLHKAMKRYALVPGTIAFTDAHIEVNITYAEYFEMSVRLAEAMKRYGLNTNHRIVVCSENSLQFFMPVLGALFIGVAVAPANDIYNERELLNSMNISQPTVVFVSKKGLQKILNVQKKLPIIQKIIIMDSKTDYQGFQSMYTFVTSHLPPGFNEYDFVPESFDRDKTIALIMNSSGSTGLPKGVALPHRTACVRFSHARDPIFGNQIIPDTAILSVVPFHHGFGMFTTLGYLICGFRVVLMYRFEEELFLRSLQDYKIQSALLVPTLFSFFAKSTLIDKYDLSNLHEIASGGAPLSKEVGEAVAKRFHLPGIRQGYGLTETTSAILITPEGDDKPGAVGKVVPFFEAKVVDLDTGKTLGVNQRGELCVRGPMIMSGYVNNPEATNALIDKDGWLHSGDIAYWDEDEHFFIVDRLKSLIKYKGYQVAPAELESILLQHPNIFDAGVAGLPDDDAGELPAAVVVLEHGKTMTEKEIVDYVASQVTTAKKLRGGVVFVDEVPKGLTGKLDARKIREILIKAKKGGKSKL
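Biochemical qHTS of compounds, final roughly 60 µM downward over six points, against 10 nM purified firefly luciferase using Km concentrations of substrates (10 uM D-luciferin, 10 uM ATP) in Tris acetate pH 7.5 buffer; luminescence output.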
Large screens that a line does not name were inactive. The call rests on the fitted dose curve; in most records, active means well fitted curve in the direction sought with a large enough effect; inconclusive means small, poorly fitted or top-dose-only effect, or another doubt; inactive means no such curve, though single readings can be large; an effect the other way counts as inactive or inconclusive.

CC(C)c1nn2c(=O)cc(COC(=O)c3ccccc3NC(=O)c3cccs3)nc2s1	none (no result: NPC1 prom act, SMN2 splice enh, ELG1 genotox, Rab9 promoter act)
CCOc1ccc(CCNCc2c(C(=O)O)c(C)n(Cc3ccccc3F)c2C)cc1	none (no result: NPC1 prom act, ELG1 genotox, Rab9 promoter act)
Cc1ccc(C(=O)c2coc3ccc(OCC(=O)O)cc23)cc1	SMN2 splice enh inconclusive, FLuc counter 21µM
CC(C)N(Cc1ccccc1)S(=O)(=O)c1ccc2c(c1)NC(=O)CO2	none (no result: SMN2 splice enh)
Cc1cc(N/N=C/c2ccccc2)nc(NCc2ccccc2)n1	FLuc counter 6µM
Cc1[nH]c2ccccc2c1/C=C(\C#N)C(=O)NC(C)c1ccccc1 (configuration not stated)	none
O=C(CN1C(=O)NC2(CCCC2)C1=O)OCCOc1ccc(Cl)cc1Cl	none (no result: SMN2 splice enh)
COc1cc(/C=C/c2nc3ccccc3c(=O)[nH]2)cc(Br)c1O	none (no result: SMN2 splice enh)
COc1cccc(NC(=O)c2nnn(Cc3cccc(C(F)(F)F)c3)c2N)c1	none (no result: NPC1 prom act, ELG1 genotox, Rab9 promoter act)
COc1ccc(C(=O)/C=C/c2cn(CC(O)CN3CCOCC3)c3ccccc23)cc1 (configuration not stated)	FLuc counter 15µM
Cc1ccc(N2C(=O)CCC(C(=O)O)C2c2cccs2)cc1 (configuration not stated)	none (no result: SMN2 splice enh)
CC(=O)c1ccc(S(=O)(=O)N2CCNC(=O)C2)cc1	none (no result: NPC1 prom act, SMN2 splice enh, Rab9 promoter act, FLuc counter)
NS(=O)(=O)c1ccc(-c2ccc(/C=C3\C(=O)Nc4ccccc43)o2)cc1	none (no result: SMN2 splice enh)
COc1cccc(-c2cc(C(=O)N3CCCCC3C)no2)c1 (configuration not stated)	NPC1 prom act 1.6µM, SMN2 splice enh 18µM, ELG1 genotox 9.2µM, Rab9 promoter act 2.2µM, FLuc counter 8.5µM
COCc1cc(CNC(=O)C2CCC(=O)N(Cc3ccccc3OC)C2)[nH]n1 (configuration not stated)	none (no result: SMN2 splice enh)
Cc1ccccc1CC1SC(N=C(N)N)=NC1=O (configuration not stated)	none (no result: SMN2 splice enh)
Cc1cc(C(=O)N/N=C/C(Cl)=C/c2ccccc2)c(C)o1	FLuc counter 9.53µM (no result: SMN2 splice enh)
CCOc1ccccc1NC(=O)CN1C(=O)COc2ccc(S(=O)(=O)NC3CCCC3)cc21	none (no result: NPC1 prom act, SMN2 splice enh, ELG1 genotox, Rab9 promoter act)
COc1cccc(CNC(=O)C2CCCN(c3nn4cc(-c5ccc(C)cc5)nc4s3)C2)c1 (configuration not stated)	FLuc counter 7.6µM (no result: NPC1 prom act, SMN2 splice enh, ELG1 genotox, Rab9 promoter act)
O=C(NCCc1ccccc1)c1ccc2c(=O)[nH]c3c(C(=O)NCC4CCCO4)sc(=S)n3c2c1 (configuration not stated)	FLuc counter inconclusive (no result: SMN2 splice enh)
COc1ccc(NC(=O)c2ccccc2NC(=O)c2ccco2)c(OC)c1	FLuc counter 19µM
CCOC(=O)c1c(-c2ccccc2)nc2c(C)cccn12	FLuc counter inconclusive
O=C(CC1CC2CCC1C2)Nc1nc(-c2ccccn2)cs1 (configuration not stated)	Rab9 promoter act 4µM, FLuc counter 24µM
COc1cccc(C2c3c(oc4ccc(Cl)cc4c3=O)C(=O)N2c2cc(C)on2)c1OC (configuration not stated)	none
O=C(Nc1ccc(Br)cn1)c1ccc(Cl)s1	NPC1 prom act 0.89µM, ELG1 genotox 3.3µM, Rab9 promoter act 1µM, FLuc counter 4.3µM (no result: SMN2 splice enh)
COC(=O)c1ccccc1NC(=S)NC(NC(=O)c1ccccc1[N+](=O)[O-])C(Cl)(Cl)Cl (configuration not stated)	none
Cc1ccc(C(=O)/C=C/c2cn(CC(O)CN3CCOCC3)c3ccccc23)cc1 (configuration not stated)	FLuc counter inconclusive
COc1ccc(C(=O)Nc2ccc(Nc3ccccc3)cc2)cc1[N+](=O)[O-]	none (no result: SMN2 splice enh)
O=C1c2ccccc2-c2cc([N+](=O)[O-])c([N+](=O)[O-])cc21	none (no result: NPC1 prom act, ELG1 genotox, Rab9 promoter act, FLuc counter)
COc1ccc(-c2cc3ccccc3oc2=O)cc1NC(=O)c1ccc([N+](=O)[O-])o1	Rab9 promoter act 3.5µM
CC(NC(=O)CCc1ccccc1)c1cc2c(cc1Cl)OCCO2 (configuration not stated)	none
CN1CCCC1CCNc1ccc2c(=O)c3ccccc3oc2c1 (configuration not stated)	NPC1 prom act inconclusive, ELG1 genotox inconclusive, Rab9 promoter act inconclusive, FLuc counter 11µM (no result: SMN2 splice enh)
Cc1nnc(SCC(=O)NC(=O)Nc2ccc3c(c2)OCCO3)n1N	NPC1 prom act inconclusive, Rab9 promoter act 1.8µM, FLuc counter 17µM (no result: SMN2 splice enh)
COc1ccccc1CCC(=O)Oc1ccc(C#N)cc1OC	FLuc counter 21µM (no result: SMN2 splice enh)
O=C(NCc1ccco1)/C(=C/c1ccc(C(F)(F)F)cc1)c1nc2ccccc2[nH]1	ELG1 genotox inconclusive, FLuc counter 12µM
COc1ccccc1C(=O)NNC(=O)c1cccc(Br)c1	NPC1 prom act 2.82µM, ELG1 genotox inconclusive, Rab9 promoter act inconclusive, FLuc counter 12µM (no result: SMN2 splice enh)
O=C(Nc1nnc(SCc2ccc(F)cc2)s1)c1ccc2ncsc2c1	NPC1 prom act inconclusive, SMN2 splice enh 13µM, ELG1 genotox inconclusive, Rab9 promoter act inconclusive, FLuc counter inconclusive

Assay outcomes as filed in PubChem.
